ATXN2 expr inh: reduces ATXN2 reporter expression in HEK-293 cells; HEK-293 ATXN2-luciferase reporter, luminescence, 24 h; Potency, µM (series often up to 57 µM), inactives show at the highest dose activity change, negative = inhibition, hits mostly inhibitors; actives 0.72% (n = 360,000); AID 1745845; further: on the % scale 0 is the no-effect control and ±100 the full control effect; nearly all actives have a fitted effect of over 55% in size
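qHTS (up to 57 uM final) was run with 24 h compound exposure of reporter cells at 37 °C. Each well was multiplexed: SteadyGlo luminescence measured ATXN2-luciferase expression after a fluorogenic Gly-Phe-AFC viability readout (25 uM final).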
ATXN viability: cell viability loss in ATXN counter-screen; Potency, µM (top dose mostly 56.7 µM), actives largely listed as cytotoxic; S2 cells (HEK-293 line with an ATXN2-luciferase reporter) viability, CellTiter-Fluor protease fluorescence, 24 h; AID 651635; actives 0.49% (n = 400,000); further: nearly all actives have a fitted effect of over 40% in size
HepG2 viability: HepG2 cytotoxicity, counter-screen for TGF-b inhibitors; HepG2 CAGA-GFP viability, ATP luminescence, 18 h; Potency, µM (series often up to 46.1 µM), for inactives: at the highest dose activity change, negative = cytotoxicity, usual class: cytotoxic; actives 0.76% (n = 410,000)
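CellTiter-Glo luminescence gave cytotoxicity after 18 hours at 37 degrees C. The cells were HepG2 CAGA-GFP in 1% FBS DMEM, stimulated with 500 pg/mL TGF-beta after compound addition. %Activity was normalised to no-cell wells (complete cell-killing) and DMSO (no toxicity), and curves were fitted and classified.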
TDP1 cell CPT: growth inhibition of DT40 Tdp1-/-;hTDP1 cells with camptothecin (screen for TDP1 inhibitors). AID 686979. Potency, µM (highest dose often 46.2 µM), for inactives: at the top dose activity change, negative = growth inhibition, actives largely listed as inhibitors. chicken DT40 Tdp1-/-;hTDP1 cells + 20 nM CPT, ATP luminescence, 48 h. actives 12% (n = 420,000); further: on the % scale 0 is the no-effect control and ±100 the full control effect; nearly all actives have a fitted effect of over 55% in size
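Cell growth measured by CellTiter-Glo luminescence after a minimum 48 h, 37 C compound exposure with 20 nM CPT in Tdp1-knockout DT40 cells stably expressing hTDP1, seeded 400/well; qHTS titration format.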
TGFb SMAD3 inh: TGF-b pathway inhibition; actives 1.2% (n = 410,000); Potency, µM (titrated, usually from 46.1 µM), without a hit: at the highest dose activity, negative = inhibition, hits mostly inhibitors; HepG2 CAGA-GFP TGF-b/SMAD3 reporter, GFP fluorescence, 18 h; TGF-beta stimulated, 500 pg/mL final; further: on the % scale 0 is the no-effect control and ±100 the full control effect; nearly all actives have a fitted effect of over 65% in size
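HEPG2 CAGA-GFP cells (1000/well, DMEM with 1% FBS) were pre-incubated 2 h at 37 degrees C, given compound by pin tool, then stimulated with TGF-beta at 500 pg/mL final for 18 h before per-cell GFP fluorescence imaging.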
DT40 TDP1 no CPT: qHTS for Inhibitors of human tyrosyl-DNA phosphodiesterase 1 (TDP1): qHTS in cells in absence of CPT | DT40 Tdp1-/- hTDP1 cells, no CPT, ATP luminescence, 48 h | Potency, µM (doses to about 46.2 µM), without a hit: at the highest dose activity change, negative = growth inhibition, most hits filed as inhibitors | actives 15% (n = 420,000) | AID 686978, 2013; further: on the % scale 0 is the no-effect control and ±100 the full control effect; nearly all actives have a fitted effect of over 55% in size
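Camptothecin absent (DMSO only). Human TDP1-complemented DT40 knockout cells, 400 cells/well, 37 °C for minimum 48 hr; ATP measured via CellTiter-Glo, 30 min dark incubation, luminescence.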
* = called active by the depositor; i = inactive; u = inconclusive; x = no result shown. Rows were chosen to be rich in hits. Some 17% of all compounds tested hit in one or more screens of this group. The call rests on the fitted dose curve; in most records, active means well fitted curve in the direction sought with a large enough effect; inconclusive means small, poorly fitted or top-dose-only effect, or another doubt; inactive means no such curve, though single readings can be large; an effect the other way counts as inactive or inconclusive. Potency means the concentration at half of the fitted maximal effect.

SMILES	ATXN2 expr inh	ATXN viability	HepG2 viability	TDP1 cell CPT	TGFb SMAD3 inh	DT40 TDP1 no CPT
CCN(CC)/C(N)=N/c1nc(C)cc(C)n1	12.0%	i	6.4%	5.9%	-3.5%	2.4%
COc1ccc(CCNC(=O)CNS(=O)(=O)c2ccc(F)c(Cl)c2)cc1OC	10.1%	u	-22.0%	5.7%	-2.2%	-3.7%
CC1CC(C)CN(S(=O)(=O)c2ccc(NC(=O)C3CSC4(C)CCC(=O)N34)cc2)C1 (stereo not given)	-1.5%	i	-42.1%	23.1µM*	-8.3%	u
CCOC(=O)C1CCCN(C(=O)c2cnn3c(C(F)(F)F)cc(-c4ccccc4)nc23)C1 (stereo not given)	7.1%	i	-22.4%	18.4µM*	21.6%	23.1µM*
COc1ccc2nc3oc(C(=O)NCc4ccccc4OC)cc3cc2c1	12.3%	i	-11.8%	8.6%	-19.2%	0.7%
COc1ccc(CNc2nc3ccccc3n2C(C)C)c(O)c1	-5.2%	x	-9.7%	u	-12.4%	u
COc1ccccc1N1CCN(C(=O)c2oc3c(c2C)C(=O)CC(C)(C)C3)CC1	x	u	-2.9%	14.6µM*	4.3%	6.51µM*
O=C(Nc1ccc(Oc2cccnc2)cc1)C1CCN(Cc2cccc(Cl)c2)CC1	-27.1%	i	-24.3%	18.4µM*	-4.5%	u
C/C(N)=C(/C#N)C(=O)COC(=O)Cc1coc2cc(C)ccc12	-8.3%	i	-2.8%	1.7%	2.1%	1.4%
Cc1ccc(NC(=O)N(CCCN2CCOCC2)Cc2cc3cc4c(cc3[nH]c2=O)OCO4)cc1	6.1%	i	-30.8%	20.6µM*	-13.0%	u
COc1ccccc1C(=O)Nc1ccc2c(c1)n(C)c(=O)n2C	-32.9%	i	-42.8%	1.3%	8.7%	-3.2%
Cc1nn(CCC(=O)NCc2ccc(Cl)cc2)c(=O)c2nn(-c3ccccc3)c(C)c12	2.8%	i	-2.2%	u	-9.5%	u
CC(C)c1ccc(NC(=O)CSC2=Nc3ccccc3C3=NC(CCC(=O)NC4CCCCC4)C(=O)N23)cc1 (stereo not given)	x	x	3.0%	23.1µM*	-2.5%	23.1µM*
Cc1onc(-c2c(F)cccc2Cl)c1C(=O)OCC(=O)NC(=O)NCC(C)C	-12.8%	i	1.4%	-23.5%	15.8%	7.31µM*
CO/N=C(/CS(=O)(=O)c1ccc(C)cc1)c1ccc(OC)cc1	0.1%	i	-10.9%	u	-25.0%	u
Nn1c(SCC(=O)Nc2nnc(-c3ccccc3)o2)nnc1C1CC1	-22.0%	i	-9.0%	-0.4%	12.3%	5.6%
Cc1cc(C)cc(N/C(N)=N/c2nc(C)cc(C)n2)c1	-18.9%	i	-2.0%	u	-3.8%	u
COc1ccc2oc(=Nc3ccccc3)c(-c3nc4ccccc4[nH]3)cc2c1	56.5%	i	-7.6%	10.3µM*	111.6%	u
O=C(NCCc1ccccn1)c1c(-c2ccccc2)sc2ccccc12	-2.4%	i	-19.5%	u	u	16.4µM*
CCc1nc2c(OCC(=O)C(C)(C)C)cccn2c1N(C=O)Cc1ccccc1	0.0%	i	-13.1%	-2.5%	-4.3%	-5.6%
O=C(c1cc2cc(F)ccc2[nH]1)N1CCN(C(=O)c2ccco2)CC1	x	i	-35.1%	u	-10.4%	20.6µM*
O=C(Nc1nc(-c2ccc([N+](=O)[O-])cc2)cs1)C1=COCCO1	x	i	36.2%	-24.5%	31.2%	9.2µM*
